From PubChem BioAssay
Many of the other results were omitted from the sample, so hits are more common in it than they were.
Pf Dd2 growth: blocks in vitro growth of P. falciparum Dd2; 4.3% of 120,000 active; Potency, µM (highest dose often 28.9 µM), hits mostly inhibitors; AID 1347417; P. falciparum Dd2 growth, SYBR Green, 72 h; active = well fitted inhibition curve with a large enough effect; note: nearly all actives have a fitted effect of over 65% in size
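Readout: SYBR Green fluorescence, 485 nm excitation, 535 nm emission, after ~16 h lysis at 37C. Before that, Dd2-infected red cells (2.5% hematocrit) grew 72 h with compound, 29 uM top final concentration.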
Large screens that a line does not name were inactive.

O=C(C1CCCC1)N1CC2(CCN(C3COC3)C2)OCc2ccccc21 (stereo not drawn)	none
CCn1ncc(N2CCC(NC(=O)C(C)(C)C)CC2)cc1=O	none
Cc1nnc(N2CCC(C(=O)NC(C)C)CC2)c2nn(-c3ccc(Cl)cc3)c(C)c12	none
COCCOc1cc(C)c2c(c1C)C[C@H](C(C)C(=O)NC(C)(C)C)CC2 (stereo partly drawn)	none
COc1ccc(OC)c(CN2CCN(Cc3ccccc3F)C(CCO)C2)c1 (stereo not drawn)	none
O=C1CO[C@H]2CCN(Cc3ccccc3Cl)CC[C@@H]2N1c1ccccc1	none
CCCN(CC1CCOC1)C(=O)CCCc1ccccc1 (stereo not drawn)	none
CC1=C[C@@H](CO)[C@H](C(C)C)C[C@H]1CC(=O)N1CCN(CCO)CC1	none
Cn1c(CO[C@H]2CN(C(=O)c3ccc(Cl)cc3)C[C@H]2F)nc2ccccc21	none
CN(C)c1ccc(NC(=O)CCSc2nc(-c3ccco3)cc(C(F)(F)F)n2)cc1	Pf Dd2 growth 11µM
CCc1nc2c(c(-c3ccc(Cl)cc3)n1)CCN(Cc1ccc(F)cc1)CC2	none
Cc1cc(C)n(CCCNC(=O)c2cc(COc3ccc4sc(C)nc4c3)on2)n1	none
COCCNc1ccc(-c2noc([C@@H]3CCCN3Cc3cc(OC)c(OC)c(OC)c3)n2)cn1	Pf Dd2 growth 8.91µM
COCCOc1ccc2c(n1)CCN(C(=O)Cc1cccc(F)c1)C2	none
CC1=C[C@@H](CNC(=O)C2CCC2)[C@H](C(C)C)C[C@H]1Cc1nc2ccc(F)cc2[nH]1	Pf Dd2 growth 11.2µM
O=C(NC1CCN(c2cnn(Cc3ccccc3)c(=O)c2)CC1)c1ccsc1	Pf Dd2 growth 10µM
COc1ccc(Cn2c3c(c(=O)n2Cc2ccccc2)CCN(Cc2c(C)noc2C)C3)cc1	none
O=c1[nH]c(C2CCCN(Cc3ccccc3)C2)nn1-c1ccccc1 (stereo not drawn)	none
CCOc1ccccc1NC(=O)N1c2ccccc2Sc2ccccc21	Pf Dd2 growth 13µM
COc1ccc(C2(C(=O)N3CCC(c4n[nH]c(=O)n4-c4ccccc4)CC3)CC2)cc1	none
O=C1CC(c2ccccc2)N(C(=O)CNC(=O)c2ccncc2)CCCCCCN1 (stereo not drawn)	none
COc1ccccc1Nc1nn2c(=O)c3ccc(C(=O)NC(C)c4ccccc4)cc3nc2s1 (stereo not drawn)	none
COc1cc(Cl)ccc1C(=O)N1C[C@@H](F)C[C@H]1C(=O)N1CCCCC1	none
Cc1noc([C@@H]2CN(C(=O)CCc3ccccc3)C[C@H]2CO)n1	none
CC(C)c1noc(-c2cn(C3CCN(C(=O)c4ccoc4)C3)nn2)n1 (stereo not drawn)	none
O=C(NCC1CCCCC1)c1ccc2c(c1)N(S(=O)(=O)c1ccccc1)CC2	Pf Dd2 growth 4.47µM
COc1ccc(C(=O)N2CCC(N3CC4CC(C3)[C@H]3CCCC(=O)N3C4)CC2)c(OC)c1 (stereo partly drawn)	none
CC(C)c1ccc(NC(=O)c2cnn3c(C(F)F)cc(-c4ccccc4)nc23)cc1	Pf Dd2 growth 5µM
COc1ccc(-c2nc(-c3c(C)noc3C)cc3cc(C(C)C)oc23)cn1	Pf Dd2 growth 8.9µM
COc1ccc(S(=O)(=O)N2CC[C@H]3NC(=O)N(c4ccc(Oc5ccccc5)cc4)C(=O)[C@H]32)cc1	none
Cc1ccccc1-c1cc(O)c2c(c1)CN(C(=O)C1CCNCC1)CCO2	none
O=C(CN1CC2CC(C1)[C@H]1CCCC(=O)N1C2)NCc1ccc(F)cc1 (stereo partly drawn)	none
O=C(Cc1ccccc1)Nc1sc2c(c1C(=O)Nc1ccccc1Cl)CCC2	none
Cc1nc2c(c(-c3ccc(O)cc3)n1)CN(Cc1cccn1C)CCC2	none
Cc1c(Cl)cccc1NC(=O)CN1C(=O)NC2(CCOCC2)C1=O	none
CCN1CCC(N(Cc2ccc(F)cc2)C(=O)Nc2cccc(C(F)(F)F)c2)CC1	Pf Dd2 growth 13µM
NCCCC(=O)N1CCC2(CC1)CC(NC(=O)CN)c1ccccc12 (stereo not drawn)	none
Cc1ccc(/C=C/c2onc(C)c2S(=O)(=O)N2CCC(C(=O)N3CCC(N(C)C(C)C)CC3)CC2)cc1	Pf Dd2 growth 10µM
CN1C(=O)C(c2ccccc2)CC12CCN(CCC(=O)O)CC2 (stereo not drawn)	Pf Dd2 growth 10µM
Cc1[nH]ncc1CNC(=O)C1CCN(C(=O)c2ncn3c2COC(c2ccc(F)cc2)C3)CC1 (stereo not drawn)	none
COC(=O)c1ccccc1NC(=O)N(Cc1ccc(C)cc1)Cc1cccn1-c1nnc(N2CCCC2=O)s1	none
Cc1cc(C(=O)NC2CCCc3c2[nH]c2c(Cl)cccc32)c2c(C)noc2n1 (stereo not drawn)	none
O=C(c1ccco1)N1CCOc2ccc(CN3CCc4ccccc4C3)cc2C1	none
COc1ccc(-c2nc(CSc3nncn4c3cc3occc34)c(C)o2)cc1	Pf Dd2 growth 10µM
CC1=C[C@@H](CN2CCC(C(N)=O)CC2)[C@H](C(C)C)C[C@H]1Cc1nnc(-c2cccnc2)o1	none
CNc1ncc(CN(C)C(=O)CCc2cc3n(n2)CCCNC3)cn1	none
Cc1cccc(C)c1NC(=O)c1nc(S(C)(=O)=O)ncc1N(Cc1ccc(F)cc1)Cc1ccco1	none
C=CCn1c(-c2ccc(F)cc2)cn2cc(C(=O)N(C)CCO)nc2c1=O	none
O=c1c2nc(N3CCC(c4ccccc4)CC3)ccc2ncn1C1CC1	none
CC(=O)NCC(=O)N1C[C@@H](COc2cccnc2)[C@H](c2ccccn2)C1	none
CC1(c2ccccc2)N(Cc2cccnc2)C(=O)OC12CCN(C(=O)Cc1ccccc1)CC2 (stereo not drawn)	none
COc1ccc2c(c1)c(=O)c(S(=O)(=O)c1ccccc1)cn2CC(=O)Nc1ccc2c(c1)OCO2	none
O=c1n(-c2ccc([N+](=O)[O-])cc2)nc2n1CCN(Cc1ccc(F)cc1)C2	none
O=C(NCc1ccco1)C1CC(c2ccccc2)CN(C(=O)c2ccccc2F)C1 (stereo not drawn)	none
C[C@H](O)c1onc(-c2ccc(F)cc2)c1C(=O)NC(C)(C)C	none
CN(C)c1ccc(NC(=O)CN2C(=O)c3ccccc3Sc3ccc(C(=O)N4CCCC4)cc32)cc1	Pf Dd2 growth 10µM
COc1ccc(-c2nc(C)nc3c2CN(C(=O)c2ccc(C)cc2)CC3)cc1	none
O=C(Nc1cccc(-c2ccco2)c1)C1CCN(Cc2ccc(CO)o2)CC1	none
CN(C)c1cccc(C(=O)N2CCC(n3cc(-c4nc(-c5ccccc5)no4)nn3)CC2)c1	none
Clc1ccc(-c2cnc([C@@H]3COCCN3C3CCCCC3)[nH]2)cc1	none
O=C(CCC1CCCN(CC2=Cc3cc(Cl)ccc3OC2)C1)Nc1ccccc1F (stereo not drawn)	none
O=c1c2nc(Nc3cccnc3)ccc2ncn1-c1ccccc1	none
CC(C)CNC(=O)N1CCCCCC1CN1CCOCC1 (stereo not drawn)	none
Cc1ccc(CN(C(=O)c2ccco2)c2ccc(CC(=O)N(C)Cc3ccccc3)cc2)cc1	none
Cc1cn2nc(C(=O)N3CCC(C)CC3)cc2c(N(C)Cc2ccccc2)n1	Pf Dd2 growth 11.2µM
Cc1ccc(NC(=O)N(C)CC2CCOCC2)cc1F	none
COc1ccc(CN2C[C@@H]3[C@H](C2)N(CC2CCOCC2)C(=O)C(C)(C)[S+]3(=O)[O-])cc1O	none
C=CCCC(CN1CCOCC1)Oc1ccc(-c2ccccc2)nn1 (stereo not drawn)	none
O=C1[C@H]2CN(Cc3ccc(F)cc3Cl)C[C@H]2C(=O)N1Cc1ccc2c(c1)OCO2	none
Cc1ccc(/C=C/c2onc(C)c2S(=O)(=O)N2CCC(C(=O)N3CCN(c4ccccc4F)CC3)CC2)cc1	Pf Dd2 growth 6.3µM
